A selection: hits, their analogues and other compounds. The true share with any hit is near 0.56%.
KinaseGlo FLuc: counter-screen: inhibitors of Kinase-Glo firefly luciferase; Potency, µM (top dose mostly 38.3 µM), without a hit: at the top dose activity change, negative = inhibition, actives largely listed as inhibitors; AID 1379; Q27757; actives 0.28% (n = 200,000); Kinase-Glo luciferase, ATP luminescence, 8 min; note: potency is the fitted concentration of half-maximal effect; % is set by controls: 0 for no effect and ±100 for the full control effect; nearly all actives have a fitted effect of over 60% in size
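Recombinant Kinase-Glo luciferase, 10 uM ATP (linear range), luciferin; imidazole pH 7.2 / KCl / MgCl2 / Tween / BSA buffer; 8 min RT; luminescence.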
PKM2 act: increases activity of human pyruvate kinase M2. AID 1631. Potency, µM (series often up to 57.5 µM), for the others: top-dose activation, usual class: activators. actives 0.34% (n = 260,000). purified PKM2, Kinase-Glo ATP luminescence, activation; response scale: 0% is enzyme alone, no compound. P14618; note: potency is the fitted concentration of half-maximal effect; % is set by controls: 0 for no effect and ±100 for the full control effect; nearly all actives have a fitted effect of over 55% in size
Target sequence (P14618 whole entry, looked up): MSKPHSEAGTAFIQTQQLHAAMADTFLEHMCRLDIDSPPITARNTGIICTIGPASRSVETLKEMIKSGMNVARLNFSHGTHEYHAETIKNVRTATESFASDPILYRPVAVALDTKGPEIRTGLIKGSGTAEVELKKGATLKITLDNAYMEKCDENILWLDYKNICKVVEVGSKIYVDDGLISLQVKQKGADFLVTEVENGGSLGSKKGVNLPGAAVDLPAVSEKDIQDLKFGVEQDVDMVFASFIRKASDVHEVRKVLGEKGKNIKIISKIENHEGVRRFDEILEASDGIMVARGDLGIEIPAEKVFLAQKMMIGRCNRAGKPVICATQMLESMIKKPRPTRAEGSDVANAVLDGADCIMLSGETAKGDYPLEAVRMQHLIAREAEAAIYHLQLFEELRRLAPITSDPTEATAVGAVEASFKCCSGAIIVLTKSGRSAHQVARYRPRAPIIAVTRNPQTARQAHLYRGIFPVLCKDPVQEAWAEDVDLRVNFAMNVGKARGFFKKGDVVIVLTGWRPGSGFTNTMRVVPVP
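Purified hPK-M2 (>95%) run at intermediate activity with 0.1 mM ADP and 0.5 mM PEP in 50 mM imidazole pH 7.2, KCl, MgCl2; 1 h room temperature. ATP formed read by Kinase-Glo luminescence; normalized to uninhibited and no-enzyme controls.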
CBFb-RUNX1 inh: CBF-beta/RUNX1 interaction disruption. Q01196+Q13951. AID 1477. Potency, µM (doses to about 59.8 µM), for inactives: at the highest dose activity, negative = inhibition, actives largely listed as inhibitors. AlphaScreen CBFb-His/RUNX1-biotin binding, biochemical. 230,000 tested, under 10 active; note: % of control where 0% means no effect
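Proteins preincubated together for 20 min at RT before compound addition; 15 min later, nickel and streptavidin beads were added and left 90 min prior to AlphaScreen measurement.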
GALK inh: galactokinase (human) inhibition; Potency, µM (titrated, usually from 57.5 µM), inactives show at the top dose activity change, negative = inhibition, most hits filed as inhibitors; P51570; actives 0.007% (n = 270,000); Purified GALK, Kinase-Glo residual ATP luminescence; note: potency is the fitted concentration of half-maximal effect; % is set by controls: 0 for no effect and ±100 for the full control effect
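Compounds were pin-transferred into ATP buffer (35 uM final), then GALK plus galactose (5 nM, 100 uM final) was added. After 1 h at room temperature, Kinase-Glo Plus was added and luminescence read after 10 min.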
Tb PFK inh-1: blocks T. brucei phosphofructokinase. actives 0.17% (n = 330,000). Potency, µM (series often up to 57.5 µM), without a hit: at the highest dose activity, negative = inhibition, hits mostly inhibitors. T. brucei PFK, ADP-Glo luminescence. O15648. AID 485367;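 note: potency is the fitted concentration of half-maximal effect; 0% = uninhibited 1x PFK enzyme wells and -100% = no-enzyme wells; nearly all actives have a fitted effect of over 60% in size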
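Luminescent ADP detection (ADP-Glo, two-step: ATP depletion then ADP-to-ATP conversion for luciferase) reported PFK activity after 45 min room-temperature reaction of 1.25 nM enzyme with 0.5 mM F6P and 0.1 mM ATP at pH 8.0.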
Tb PFK KinaseGlo: inhibits T. brucei PFK measured by ATP depletion. shares compounds with Tb PFK inh-1. Tb PFK enzyme, ATP depletion, Kinase-Glo Plus luminescence. Potency, µM (doses to about 57.5 µM), inactives show at the highest dose inhibition. actives 47% (n = 1,100); calls by dose curve; note: potency is the fitted concentration of half-maximal effect; nearly all actives have a fitted effect of over 60% in size
Tb PFK inh-2: validation of T. brucei phosphofructokinase inhibitors; shares compounds with Tb PFK inh-1; purified T. brucei PFK, ADP-Glo luminescence, 45 min; Potency, µM (top dose mostly 57.5 µM), for inactives: top-dose activity change, negative = inhibition, actives largely listed as inhibitors; actives 41% (n = 1,100);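 note: potency is the fitted concentration of half-maximal effect; plate controls were full PFK enzyme control for no effect and no enzyme control for full effect; nearly all actives have a fitted effect of over 60% in size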
Numbers without * were called inactive; ? = inconclusive; / = no result given; [ ] = remark or other dose. Unless noted, calls come from the whole dose curve; as a rule, active = well fitted curve in the direction sought with a large enough effect; inconclusive = small, poorly fitted or top-dose-only effect, or another doubt; inactive = no such curve, though single readings can be large; an effect the other way counts as inactive or inconclusive.

SMILES	KinaseGlo FLuc	PKM2 act	CBFb-RUNX1 inh	GALK inh	Tb PFK inh-1	Tb PFK KinaseGlo	Tb PFK inh-2
CC(=O)Nc1cc(C(=O)CSc2nnc(C3CC3)n2C2CC2)ccc1O	/	/	/	/	?	?	?
CCC1CN2CCC1CC2C(Oc1cc2ccccc2c2ccccc12)c1ccnc2ccc(O)cc12 (stereo unspecified)	/	/	-1%[13.1 µM]	/	/	/	/
CC1N(P(=O)(c2ccccc2)c2ccccc2)CC(O)(c2ccccc2)CC12CC2 (stereo unspecified)	-5%	6%	7%	/	/	/	/
c1ccc(CCN2CCCCCC2)nc1	-1%[7.66 µM]	/	/	/	/	/	/
NC1CCc2cc(O)c(O)cc2C1 (stereo unspecified)	-2%	/	-13%	/	6.7µM*	2.7µM*	2.7µM*
O=C(COc1ccc(Cl)cc1)Nc1cccc(S(=O)(=O)NC2=NCCCCC2)c1	/	/	/	/	3µM*	2.7µM*	6µM*
Clc1cccc2c3c([nH]c12)CCNC3	/	/	/	/	?	?	?
COC(=O)C12CC3=CCC4C(=O)N(c5ccccc5)C(=O)C4C3Cc3ccccc3[C@@H]1CNC2=O (stereo partly specified)	-1%	/	-3%	/	/	/	/
CS(=O)(=O)O[C@H]1CN2CCC1CC2	-3%[7.66 µM]	/	/	/	/	/	/
COc1ccc(/C=C/C(=O)NC(=S)N2C[C@H]3C[C@H](C2)c2cccc(=O)n2C3)cc1	/	0%	/	/	4%	/	/
O=C(c1ccccc1)[C@H]1[C@H](c2ccccc2[N+](=O)[O-])N1C1CCCCC1 (stereo partly specified)	-3%[7.66 µM]	/	/	/	/	/	/
O=C(CN1CCCC1=O)Nc1ccccc1	4%	-4%	13%	3%	-4%	/	/
COc1ccccc1/C=C1\SC(=S)N(NS(=O)(=O)c2ccccc2)C1=O	/	/	/	-4%	?	-27%	?
COC(=O)/C(C#N)=C(/Nc1ccc(F)c(Cl)c1)C(F)(F)F	/	-1%	0%	-3%	27µM*	12µM*	27µM*
O=C(O)c1ccc(NCc2cccc(Br)c2)cc1	-5%	-1%	7%	/	21µM*	12µM*	24µM*
O=C(/C=C/c1ccc(S(=O)(=O)NCc2ccco2)cc1)NCc1cccc(Cl)c1	1%	-3%	-7%	-1%	27µM*	21µM*	27µM*
CCOc1ccc(C=NNc2ccc(S(=O)(=O)Nc3ccccc3C(=O)O)cc2[N+](=O)[O-])cc1OC	/	/	/	/	?	6µM*	3µM*
O=C(CSc1ccccn1)N1CCN(c2cccc(Cl)c2)CC1	-1%	5%	3%	0%	?	?	?
C1C[C@@H]2CN(CCCN3CCOCC3)[C@@H](C1)O2	3%[7.66 µM]	/	/	/	/	/	/
N#Cc1nc(-c2cccc3ccccc23)oc1NCC#CCOC(=O)c1cccs1	/	/	/	/	21µM*	8.5µM*	27µM*
CN1CCc2ccccc2Cc2[nH]c3ccccc3c2CC1	-3%	/	2%	/	12µM*	15µM*	13µM*
N#Cc1sc(NCc2cccc(Cl)c2)nc1Cl	/	/	/	4%	?	19µM*	30µM*
O=C(CSc1ccc(F)cc1)Nc1ccc2c(c1)C(=O)NC2=O	/	0%	/	7%	?	?	?
CCCN1CCCC2Cc3nc(N)ncc3CC21 (stereo unspecified)	/	/	1%	/	/	/	/
O=C(/C=C/c1ccco1)NCc1ccco1	/	2%	?	7%	?	21µM*	?
SMILES	KinaseGlo FLuc	PKM2 act	CBFb-RUNX1 inh	GALK inh	Tb PFK inh-1	Tb PFK KinaseGlo	Tb PFK inh-2
N[C@@H](CSC1c2ccccc2-c2ccccc21)C(=O)O	-4%[7.66 µM]	/	/	/	/	/	/
C[C@@H](Cc1cccc(C(F)(F)F)c1)NCCCc1ccccc1	-1%	/	3%[21.7 µM]	/	/	/	/
O=[As](O)(O)c1ccc(Cc2ccc([As](=O)(O)O)cc2)cc1	0%[7.66 µM]	/	/	/	/	/	/
CC1Cc2cc(/C(O)=C3/C(=O)C(=O)N(CCCn4ccnc4)C3c3cccc([N+](=O)[O-])c3)ccc2O1 (stereo unspecified)	/	/	/	2%	11µM*	6.7µM*	21µM*
OCCBr	/	/	8%[21.7 µM]	/	/	/	/
ClCC(Cl)CCl	/	/	6%[21.7 µM]	/	/	/	/
O=Cc1ccc2c(c1)OCO2	/	/	2%[21.7 µM]	/	/	/	/
Nc1ccn(Cc2cccc(Cl)c2)n1	-1%	1%	3%	-2%	27µM*	19µM*	?
CCCCC(=O)N/N=C/c1c(O)n(CCc2ccc(OC)c(OC)c2)c(=O)[nH]c1=O	5%	-2%	?	1%	-4%	/	/
Clc1cccc(CN2CCCCC2c2cccnc2)c1 (stereo unspecified)	1%	7%	16%	1%	-6%	/	/
N#Cc1ccc(OCC(=O)Nc2cccc(S(=O)(=O)NC3=NCCCCC3)c2)cc1	/	/	/	/	6µM*	3.8µM*	6µM*
COc1ccc(-n2c(=O)[nH]c3ccccc3c2=O)cc1	-1%	11%	2%	3%	-1%	/	/
BrCCBr	/	/	-7%[21.7 µM]	/	/	/	/
CNc1cc(Cl)c2nonc2c1[N+](=O)[O-]	-2%	4%	1%	1%	-28%	/	/
CC(=O)OC[C@H](N)C(=O)c1ccccc1	1%[39.9 µM]	/	7%	/	/	/	/
Oc1ccc(-c2cn3c(n2)SCC3)cc1O	-6%	-8%	?	0%	?	2.4µM*	4.8µM*
CN1CCN(S(=O)(=O)c2ccc(NC(=O)Cc3ccc([N+](=O)[O-])cc3)cc2)CC1	/	-2%	/	-6%	17µM*	6µM*	12µM*
Cc1c(N=Cc2ccc(O)c(Br)c2)cccc1[N+](=O)[O-]	16%	5%	-23%	/	27µM*	?	?
C/C(=N\NC(=O)c1cc(O)cc(O)c1)c1ccc(NC(=O)Cc2ccccc2)cc1	/	28%	/	-8%	?	?	?
